PubChem BioAssay
Active and inactive are the calls of the source.

Assays:
[1] = compound effects on differentiated 3T3-L1 adipocyte viability – cell-based, 3T3-L1 adipocytes, calcein-AM fluorescence, 48 h, basal, profiling panel (AID 1163); conditions: 3T3-L1 adipocytes viability, higher = more signal
[2] = compound effects on hepatocellular carcinoma cell viability – HepG2, calcein-AM fluorescence, 48 h, basal, profiling panel (AID 1164); conditions: higher = more signal
[3] = compound effects on multiple myeloma cell viability – MM1S, calcein-AM fluorescence, 48 h, basal, profiling panel (AID 1165); conditions: higher = more signal
[4] = calcein-AM signal in unstimulated myeloma cells – cell-based, calcein-AM fluorescence, 48 h, PK04 Diversity Set, profiling panel (AID 1166); conditions: RPMI8226 myeloma viability, higher = more signal;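 also: cells grown under basal conditions without added stimulus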
[5] = JC-1 mitochondrial signal, unstimulated HepG2 cells – cell-based, JC-1 fluorescence, 24 h, 100 nL compound, profiling panel (AID 1167); conditions: HepG2 mitochondrial potential, higher = more signal
[6] = JC-1 mitochondrial signal, unstimulated adipocytes – cell-based, JC-1 fluorescence, 3T3-L1 adipocytes, 24 h, 100 nL compound, profiling panel (AID 1168); conditions: JC-1 mitochondrial fluorescence, higher = more signal, called active from +8 up or from −8 down
[7] = JC-1 mitochondrial signal, unstimulated myeloma cells – cell-based, JC-1 fluorescence, RPMI8226, 24 h, 100 nL compound, profiling panel (AID 1169); conditions: JC-1 mitochondrial potential fluorescence, higher = more signal
[8] = JC-1 mitochondrial signal, unstimulated MM1S myeloma – cell-based, JC-1 fluorescence, 24 h, 100 nL compound, profiling panel (AID 1170); conditions: MM1S mitochondrial potential, higher = more signal
[9] = resazurin metabolic signal in A549 cells – cell-based, resazurin fluorescence, 24 h, PK04 Diversity Set, profiling panel (AID 1171); conditions: A549 viability, higher = more signal, called active from +8 up or from −8 down
[10] = resazurin metabolic signal in HepG2 cells – cell-based, resazurin fluorescence, 24 h, PK04 Diversity Set, profiling panel (AID 1172); conditions: HepG2 viability, higher = more signal
[11] = budding yeast growth changes without added modifier – OD600, strain BY4716, 24 h, basal condition, primary screen (AID 1173); conditions: S. cerevisiae BY4716 growth, OD600, 24 h; higher = more signal, called active from +8 up or from −8 down
[12] = viability profiling in MM1S myeloma cells – cell-based, resazurin fluorescence, basal, 24 h, PK04 Diversity Set, profiling panel (AID 1174); conditions: higher = more signal, called active from +8 up or from −8 down
[13] = biological target: Dihydroorotate dehydrogenase (quinone), mitochondrial (Plasmodium falciparum (isolate 3D7)) (UniProt Q08210); assay: inhibition of P. falciparum DHODH – biochemical, C-terminal His tag, absorbance 600 nm, primary screen (AID 1175); conditions: PfDHODH enzyme, DCIP absorbance 600 nm; higher = more signal, called active from +8 up or from −8 down;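 also: recombinant parasite enzyme with a five histidine tag at its C terminus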
[14] = growth modulation of vineyard yeast isolate – strain RM11-1a, OD600, basal, 24 h, primary screen (AID 1177);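 also: cultures grown under basal conditions with no added stressor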; conditions: S. cerevisiae RM11-1a growth, OD600, 24 h; higher = more signal, called active from +8 up or from −8 down
[15] = growth of efflux-deficient E. coli DRC39 – strain DRC39, OD650, 24 h, E. coli filamentation inducers, primary screen (AID 1178);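 also: growth measured as culture turbidity by optical density at 650 nm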; conditions: E. coli DRC39 acrAB, higher = more signal, called active from +8 up or from −8 down
[16] = growth of efflux-deficient E. coli DRC39 – strain DRC39, OD650, 48 h, E. coli filamentation inducers, primary screen (AID 1179);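 also: screen aims at cell division blockers that make cells filament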; conditions: E. coli DRC39 delta-acrAB growth, higher = more signal, called active from +8 up or from −8 down
[17] = viability profiling in RPMI8226 myeloma cells – cell-based, resazurin fluorescence, basal, 24 h, PK04 Diversity Set, profiling panel (AID 1180); conditions: higher = more signal;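 also: RPMI8826 multiple myeloma cell line at 5000 cells per well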
[18] = biological target: E3 ubiquitin-protein ligase XIAP (Homo sapiens) (UniProt P98170); assay: small molecules binding XIAP protein – biophysical, small-molecule microarray, fluorescence 635 nm, primary screen (AID 1181); conditions: higher = more signal;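 also: score merges 667 nm emission and signal to noise over triplicate slides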
[19] = test system: XIP peptide (Xip251-270) binding; assay: XIP fragment 251-270 binding compounds – biochemical, small-molecule microarray, fluorescence 635/667 nm, 0.1 µg/mL protein, primary screen (AID 1182); conditions: fluorescent protein binding, 635 nm, higher = more signal, called active from +8 up or from −8 down
[20] = test system: XIP peptide (Xip251-270); assay: compounds binding XIP fragment 251-270 – biochemical, small-molecule microarray, fluorescence 635/667 nm, 0.5 µg/mL protein, primary screen (AID 1183); conditions: fluorescence 635 nm, higher = more signal

Chain of Dihydroorotate dehydrogenase (quinone), mitochondrial (Plasmodium falciparum (isolate 3D7)) (Q08210 whole entry, looked up): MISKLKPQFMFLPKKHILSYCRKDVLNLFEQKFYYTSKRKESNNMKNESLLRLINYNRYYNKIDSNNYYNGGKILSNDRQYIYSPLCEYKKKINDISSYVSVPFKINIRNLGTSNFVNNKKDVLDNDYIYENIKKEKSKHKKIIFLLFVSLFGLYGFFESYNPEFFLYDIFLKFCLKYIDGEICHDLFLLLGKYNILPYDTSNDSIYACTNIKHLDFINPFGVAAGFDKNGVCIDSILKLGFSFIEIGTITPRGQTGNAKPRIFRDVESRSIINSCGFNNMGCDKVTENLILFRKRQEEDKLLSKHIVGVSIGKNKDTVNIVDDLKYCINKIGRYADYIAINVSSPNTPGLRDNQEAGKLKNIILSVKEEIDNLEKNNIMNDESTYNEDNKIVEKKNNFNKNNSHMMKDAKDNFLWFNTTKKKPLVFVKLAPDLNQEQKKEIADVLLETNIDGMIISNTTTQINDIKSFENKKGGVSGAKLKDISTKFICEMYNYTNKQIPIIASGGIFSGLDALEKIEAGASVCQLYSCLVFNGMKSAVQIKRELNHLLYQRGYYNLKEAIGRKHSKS
Chain of E3 ubiquitin-protein ligase XIAP (Homo sapiens) (P98170 whole entry, looked up, the tested form may be a part): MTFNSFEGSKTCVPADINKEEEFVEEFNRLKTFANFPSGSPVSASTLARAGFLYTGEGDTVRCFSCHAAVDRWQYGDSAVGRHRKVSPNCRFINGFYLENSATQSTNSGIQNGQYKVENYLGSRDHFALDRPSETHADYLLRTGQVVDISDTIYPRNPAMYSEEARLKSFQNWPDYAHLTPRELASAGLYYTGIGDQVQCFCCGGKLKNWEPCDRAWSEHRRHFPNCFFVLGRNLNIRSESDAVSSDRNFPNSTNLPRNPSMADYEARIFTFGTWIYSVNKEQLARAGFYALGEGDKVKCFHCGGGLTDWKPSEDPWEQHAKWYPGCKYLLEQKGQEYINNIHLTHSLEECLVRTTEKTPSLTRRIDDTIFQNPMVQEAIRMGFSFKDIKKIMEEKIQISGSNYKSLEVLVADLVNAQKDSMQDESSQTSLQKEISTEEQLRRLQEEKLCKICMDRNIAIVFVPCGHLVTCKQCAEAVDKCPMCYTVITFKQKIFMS

SMILES | z-score [1] | z-score [2] | z-score [3] | z-score [4] | z-score [5] | z-score [6] | z-score [7] | z-score [8] | z-score [9] | z-score [10] | z-score [11] | z-score [12] | composite z-score [13] | z-score [14] | z-score [15] | z-score [16] | z-score [17] | composite z-score [18] | composite z-score [19] | composite z-score [20]
CC(C)CNC(=O)[C@@H]1c2ccccc2C(=O)N(Cc2ccc(OC(F)(F)F)cc2)[C@H]1c1ccc(CO)cc1 | 0.18 | 0.442 | -0.201 | 0.351 | 2.64 | 1.08 (inactive) | 0.417 | -0.881 | 1.31 (inactive) | 0.867 | -1.78 (inactive) | 1.33 (inactive) | -0.876 (inactive) | -2.73 (inactive) | 1.38 (inactive) | 1.5 (inactive) | 1.13 | 0.205 | 0.0114 (inactive) | 0.762
CCCCC(=C=CC[C@@H](O)c1ccc(OCCO)cc1)C[C@@H](O)c1cc(Cl)cc(Cl)c1O | 1.37 | 0.652 | -3.38 | -3.4 | -0.376 | 1.43 (inactive) | -0.0474 | 0.781 | 2.58 (inactive) | 2.12 | -5.94 (inactive) | 0.199 (inactive) | -2.43 (inactive) | -3.1 (inactive) | 3.34 (inactive) | 2.27 (inactive) | 0.285 | 0.0394 | 0.925 (inactive) | 0.365
CC(C)(C)OC(=O)CC[C@@]1(C(=O)N2CCOCC2)N=C(c2ccc(OCCCO)cc2)O[C@@H]1c1ccccc1 | 0.861 | -0.215 | 0.317 | 0.414 | 0.652 | 1.08 (inactive) | -0.959 | 0.609 | 1.6 (inactive) | 0.957 | 0.0776 (inactive) | 1.43 (inactive) | 0.464 (inactive) | 0.732 (inactive) | 2.19 (inactive) | 0.869 (inactive) | 1.53 | 0.105 | 1.6 (inactive) | -0.326
COC(=O)c1c(CC[C@@H](CO)NC(=O)Nc2ccc(OC)cc2)oc(C(=O)Cc2ccccc2)c1C(=O)OC | 1.01 | -0.255 | -0.581 | 0.141 | -0.115 | 0.695 (inactive) | -0.204 | 0.212 | 0.367 (inactive) | -0.325 | -2.3 (inactive) | 0.955 (inactive) | -1.09 (inactive) | 1.22 (inactive) | 1.46 (inactive) | 0.987 (inactive) | 0.173 | -0.0525 | 0.684 (inactive) | 0.678
O=C(N1CCCCC1)[C@@]1(Cc2ccccc2)N=C(c2ccc(OCCCO)cc2)O[C@H]1c1ccccc1 | 1.33 | -2.47 | -3.48 | -3.78 | -1.61 | 0.804 (inactive) | -0.982 | -2.56 | 0.935 (inactive) | 0.569 | -0.635 (inactive) | -3.06 (inactive) | 0.31 (inactive) | 0.895 (inactive) | 1.97 (inactive) | 0.242 (inactive) | -5.21 | -0.0448 | 0.764 (inactive) | 0.66
CO[C@H]1O[C@H](CO)[C@@H](OC(=O)Nc2ccccc2)[C@H](OC(=O)Nc2ccccc2-c2ccccc2)[C@@H]1OC(=O)Nc1ccccc1-c1ccccc1 | 0.195 | -1.35 | -1.09 | -1.33 | -0.629 | 2.01 (inactive) | -0.947 | 0.15 | -2.22 (inactive) | -0.342 | -0.954 (inactive) | -1.15 (inactive) | -1.33 (inactive) | 2.16 (inactive) | -0.233 (inactive) | -0.3 (inactive) | -0.447 | -0.0988 | 1.7 (inactive) | 0.868
COCCOC(=O)N1C(=O)[C@@]2(c3ccccc31)[C@H](C(=O)Nc1nc3ccccc3s1)[C@H]1C(=O)O[C@H](c3ccccc3)[C@H](c3ccccc3)N1[C@@H]2c1ccc(O)cc1 | 0.471 | -1.49 | -3.26 | -3.76 | -3.44 | 1.01 (inactive) | -1.05 | -1.87 | 0.35 (inactive) | 0.148 | 2.4 (inactive) | -1.22 (inactive) | -2.63 (inactive) | 4.4 (inactive) | 1.23 (inactive) | 1.84 (inactive) | -0.898 | -0.0025 | 1.03 (inactive) | 0.748
CCOC(=O)C[C@H]1[C@H](OC(=O)c2ccc(-c3ccccc3)cc2)[C@@H](NC(=O)C2CCCCC2)c2cc(OCCCO)ccc2N1C(=O)c1ccc2ccccc2n1 | 1.25 | -0.0303 | 0.881 | 0.179 | 2.69 | 1.82 (inactive) | -0.953 | 0.717 | 1.02 (inactive) | 1.24 | -0.275 (inactive) | 1.22 (inactive) | 0.478 (inactive) | -1.33 (inactive) | 1.56 (inactive) | 0.999 (inactive) | 0.509 | 0.158 | 0.29 (inactive) | 0.0417
